In paper PMC7862700, “An all-to-all approach to the identification of sequence-specific readers for epigenetic DNA modifications on cytosine”:

Key:
Test in all cases: DAPPL (digital affinity profiling via proximity ligation, sequencing); 10 mM Tris-HCl pH 7.5, 50 mM NaCl, 1 mM DTT, 4% glycerol, room temperature, 30 min; GST-TFs on glutathione beads, 16-mer random dsDNA library, 0.1% formaldehyde crosslink after washing; high values mean tight binding
FLI1 = biological target: T1, FLI1 (Homo sapiens, UniProt Q01543 1-452); details: protein: recombinant; tags: N-terminal GST; dsDNA, one strand shown
T1 sequence: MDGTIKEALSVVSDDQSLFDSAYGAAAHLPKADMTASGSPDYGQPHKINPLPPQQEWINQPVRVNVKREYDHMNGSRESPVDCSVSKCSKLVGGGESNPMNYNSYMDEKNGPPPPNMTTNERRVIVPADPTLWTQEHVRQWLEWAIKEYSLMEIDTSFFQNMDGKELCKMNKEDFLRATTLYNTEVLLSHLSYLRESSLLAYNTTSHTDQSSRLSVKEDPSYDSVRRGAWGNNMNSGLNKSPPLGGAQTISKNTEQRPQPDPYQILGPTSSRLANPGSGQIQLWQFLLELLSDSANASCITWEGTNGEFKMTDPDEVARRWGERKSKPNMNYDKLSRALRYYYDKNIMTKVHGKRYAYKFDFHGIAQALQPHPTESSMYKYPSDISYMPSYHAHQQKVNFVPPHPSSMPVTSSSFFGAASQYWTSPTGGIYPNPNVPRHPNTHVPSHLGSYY
In short: (§1)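 GST fusions of human transcription factors were expressed in yeast and captured with glutathione beads. Once given DNA barcodes and pooled alongside a tag-only sample, they were incubated for 30 min at room temperature with 200 nmole of a random double-stranded 16-mer DNA library in Tris/NaCl/DTT/glycerol buffer, then washed, crosslinked (0.1% formaldehyde), proximity-ligated, PCR-amplified and sequenced on an Illumina NextSeq500. The binding signal of each hexamer is its read frequency for a factor divided by its frequency for the tag-only sample.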

ELK1 = biological target: T2, ELK1 (Homo sapiens, UniProt P19419 1-428); details: protein: recombinant; tags: N-terminal GST; dsDNA, one strand shown
T2 sequence: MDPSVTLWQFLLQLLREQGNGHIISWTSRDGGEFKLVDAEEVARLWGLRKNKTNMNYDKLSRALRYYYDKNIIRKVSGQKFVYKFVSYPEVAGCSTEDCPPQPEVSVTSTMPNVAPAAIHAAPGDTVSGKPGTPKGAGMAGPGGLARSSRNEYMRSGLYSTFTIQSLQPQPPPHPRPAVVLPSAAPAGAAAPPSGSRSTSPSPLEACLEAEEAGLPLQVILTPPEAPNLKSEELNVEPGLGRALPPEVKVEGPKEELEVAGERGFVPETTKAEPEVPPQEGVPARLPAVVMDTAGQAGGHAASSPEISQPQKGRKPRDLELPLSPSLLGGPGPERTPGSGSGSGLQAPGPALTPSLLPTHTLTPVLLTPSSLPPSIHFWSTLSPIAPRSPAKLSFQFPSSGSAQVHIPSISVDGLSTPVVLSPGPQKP
In short: as §1

GABPA = biological target: T3, GABPA (Homo sapiens, UniProt Q06546 1-454); details: protein: recombinant; tags: N-terminal GST; dsDNA, one strand shown
T3 sequence: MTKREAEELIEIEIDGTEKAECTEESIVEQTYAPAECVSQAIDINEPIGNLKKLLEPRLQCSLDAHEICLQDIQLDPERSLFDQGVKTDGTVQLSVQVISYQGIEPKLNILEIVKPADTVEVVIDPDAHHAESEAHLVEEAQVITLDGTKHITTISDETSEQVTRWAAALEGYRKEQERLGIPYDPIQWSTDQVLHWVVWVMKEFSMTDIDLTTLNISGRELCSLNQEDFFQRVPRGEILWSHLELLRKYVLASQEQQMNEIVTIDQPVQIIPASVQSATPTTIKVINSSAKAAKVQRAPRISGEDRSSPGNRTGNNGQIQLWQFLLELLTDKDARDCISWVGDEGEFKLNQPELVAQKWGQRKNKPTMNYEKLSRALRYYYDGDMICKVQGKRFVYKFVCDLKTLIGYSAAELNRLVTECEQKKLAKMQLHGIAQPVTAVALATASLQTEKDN
In short: as §1

ERG = biological target: T4, ERG (Homo sapiens, UniProt P11308 1-479); details: protein: recombinant; tags: N-terminal GST; dsDNA, one strand shown
T4 sequence: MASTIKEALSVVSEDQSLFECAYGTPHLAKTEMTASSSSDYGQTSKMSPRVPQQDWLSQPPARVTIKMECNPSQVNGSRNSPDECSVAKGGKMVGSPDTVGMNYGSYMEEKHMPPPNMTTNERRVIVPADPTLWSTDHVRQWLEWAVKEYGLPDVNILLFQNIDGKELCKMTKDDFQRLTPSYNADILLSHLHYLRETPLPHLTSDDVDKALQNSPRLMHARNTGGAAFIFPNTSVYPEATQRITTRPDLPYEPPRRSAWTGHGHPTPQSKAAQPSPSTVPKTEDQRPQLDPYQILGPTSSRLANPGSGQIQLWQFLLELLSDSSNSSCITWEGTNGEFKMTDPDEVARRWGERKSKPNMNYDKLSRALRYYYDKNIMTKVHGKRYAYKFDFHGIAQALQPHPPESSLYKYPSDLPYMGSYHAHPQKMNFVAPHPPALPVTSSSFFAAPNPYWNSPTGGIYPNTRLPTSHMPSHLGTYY
In short: as §1

ELF1 = ELF1 (Homo sapiens, UniProt P32519 1-619); details: protein: recombinant; tags: N-terminal GST; dsDNA, one strand shown
ELF1, sequence (P32519 whole entry): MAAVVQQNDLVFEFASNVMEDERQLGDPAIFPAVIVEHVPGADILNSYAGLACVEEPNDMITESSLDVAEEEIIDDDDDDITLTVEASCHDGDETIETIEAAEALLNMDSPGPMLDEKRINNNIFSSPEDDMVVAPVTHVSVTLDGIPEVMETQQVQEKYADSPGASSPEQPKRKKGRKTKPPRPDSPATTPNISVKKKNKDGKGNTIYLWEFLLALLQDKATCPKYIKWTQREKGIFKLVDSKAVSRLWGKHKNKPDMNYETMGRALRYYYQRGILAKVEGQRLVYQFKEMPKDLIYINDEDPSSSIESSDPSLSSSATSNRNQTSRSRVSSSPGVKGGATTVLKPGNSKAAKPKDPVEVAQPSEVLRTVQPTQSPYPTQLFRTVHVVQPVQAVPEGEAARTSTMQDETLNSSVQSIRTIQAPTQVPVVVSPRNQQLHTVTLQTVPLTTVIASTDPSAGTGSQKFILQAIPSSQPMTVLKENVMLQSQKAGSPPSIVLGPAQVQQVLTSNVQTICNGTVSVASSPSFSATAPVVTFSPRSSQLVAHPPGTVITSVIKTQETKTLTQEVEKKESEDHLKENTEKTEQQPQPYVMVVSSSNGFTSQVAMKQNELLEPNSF
In short: as §1

EHF = biological target: T5, EHF (Homo sapiens, UniProt Q9NZC4 1-300); details: protein: recombinant; tags: N-terminal GST; dsDNA, one strand shown
T5 sequence: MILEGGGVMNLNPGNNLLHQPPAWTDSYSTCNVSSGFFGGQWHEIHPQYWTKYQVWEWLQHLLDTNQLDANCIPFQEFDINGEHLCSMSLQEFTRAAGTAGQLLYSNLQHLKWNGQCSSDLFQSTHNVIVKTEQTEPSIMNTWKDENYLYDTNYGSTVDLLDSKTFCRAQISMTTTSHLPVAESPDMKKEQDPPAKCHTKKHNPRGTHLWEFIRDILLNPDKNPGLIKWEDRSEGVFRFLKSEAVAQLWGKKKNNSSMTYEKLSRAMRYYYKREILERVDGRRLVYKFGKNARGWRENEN
In short: as §1

SPI1 = SPI1 (Homo sapiens, UniProt P17947 1-270); details: protein: recombinant; tags: N-terminal GST; dsDNA, one strand shown
In short: as §1

SPIB = SPIB (Homo sapiens, UniProt Q01892 1-262); details: protein: recombinant; tags: N-terminal GST; dsDNA, one strand shown
SPIB, sequence (Q01892 whole entry): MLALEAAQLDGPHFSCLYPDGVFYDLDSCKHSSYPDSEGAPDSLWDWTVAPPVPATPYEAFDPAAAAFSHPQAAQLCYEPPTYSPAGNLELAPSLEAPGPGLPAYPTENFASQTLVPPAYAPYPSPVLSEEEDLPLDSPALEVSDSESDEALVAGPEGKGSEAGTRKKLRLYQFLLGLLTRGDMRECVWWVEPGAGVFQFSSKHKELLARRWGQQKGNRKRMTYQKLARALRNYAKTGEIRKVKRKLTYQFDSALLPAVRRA
In short: as §1

ELK3 = biological target: T6, ELK3 (Homo sapiens, UniProt P41970 1-407); details: protein: recombinant; tags: N-terminal GST; dsDNA, one strand shown
T6 sequence: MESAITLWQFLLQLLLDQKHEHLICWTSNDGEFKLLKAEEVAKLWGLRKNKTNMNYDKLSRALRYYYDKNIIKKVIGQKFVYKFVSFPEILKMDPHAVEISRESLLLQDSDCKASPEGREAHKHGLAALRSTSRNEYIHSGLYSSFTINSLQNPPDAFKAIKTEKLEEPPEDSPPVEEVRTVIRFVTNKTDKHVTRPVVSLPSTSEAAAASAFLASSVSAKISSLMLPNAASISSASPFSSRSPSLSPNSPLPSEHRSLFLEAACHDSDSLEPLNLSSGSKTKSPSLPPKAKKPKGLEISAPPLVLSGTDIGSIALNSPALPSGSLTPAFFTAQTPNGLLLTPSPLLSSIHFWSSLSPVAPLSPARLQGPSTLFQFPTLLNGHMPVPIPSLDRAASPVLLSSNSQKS
In short: as §1

FEV = biological target: T7, FEV (Homo sapiens, UniProt Q99581 1-238); details: protein: recombinant; tags: N-terminal GST; dsDNA, one strand shown
T7 sequence: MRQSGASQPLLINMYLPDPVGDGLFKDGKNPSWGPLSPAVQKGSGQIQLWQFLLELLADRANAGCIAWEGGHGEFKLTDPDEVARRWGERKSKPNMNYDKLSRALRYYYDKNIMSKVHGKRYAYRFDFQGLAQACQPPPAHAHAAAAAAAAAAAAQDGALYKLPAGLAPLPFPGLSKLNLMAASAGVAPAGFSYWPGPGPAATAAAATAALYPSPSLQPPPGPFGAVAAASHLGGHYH
In short: as §1

ETV5 = ETV5 (Homo sapiens, UniProt P41161 1-510); details: protein: recombinant; tags: N-terminal GST; dsDNA, one strand shown
ETV5, sequence (P41161 whole entry): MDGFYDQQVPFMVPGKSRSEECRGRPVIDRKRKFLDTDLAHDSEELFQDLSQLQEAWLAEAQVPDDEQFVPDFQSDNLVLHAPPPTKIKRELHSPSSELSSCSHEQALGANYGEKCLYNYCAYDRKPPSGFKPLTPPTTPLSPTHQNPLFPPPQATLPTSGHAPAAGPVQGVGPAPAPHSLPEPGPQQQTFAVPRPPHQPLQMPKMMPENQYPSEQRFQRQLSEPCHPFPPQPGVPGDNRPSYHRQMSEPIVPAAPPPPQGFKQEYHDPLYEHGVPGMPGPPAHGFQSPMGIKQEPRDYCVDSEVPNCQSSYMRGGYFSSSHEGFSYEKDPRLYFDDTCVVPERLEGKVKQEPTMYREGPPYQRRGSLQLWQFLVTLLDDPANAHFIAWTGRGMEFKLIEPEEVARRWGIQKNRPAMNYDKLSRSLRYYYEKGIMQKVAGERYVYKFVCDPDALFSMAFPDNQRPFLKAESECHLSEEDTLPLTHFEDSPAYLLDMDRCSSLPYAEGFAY
In short: as §1

HSF1 = HSF1 (Homo sapiens, UniProt Q00613 1-529); details: protein: recombinant; tags: N-terminal GST; chain copies: 3; dsDNA, one strand shown
HSF1, sequence (Q00613 whole entry): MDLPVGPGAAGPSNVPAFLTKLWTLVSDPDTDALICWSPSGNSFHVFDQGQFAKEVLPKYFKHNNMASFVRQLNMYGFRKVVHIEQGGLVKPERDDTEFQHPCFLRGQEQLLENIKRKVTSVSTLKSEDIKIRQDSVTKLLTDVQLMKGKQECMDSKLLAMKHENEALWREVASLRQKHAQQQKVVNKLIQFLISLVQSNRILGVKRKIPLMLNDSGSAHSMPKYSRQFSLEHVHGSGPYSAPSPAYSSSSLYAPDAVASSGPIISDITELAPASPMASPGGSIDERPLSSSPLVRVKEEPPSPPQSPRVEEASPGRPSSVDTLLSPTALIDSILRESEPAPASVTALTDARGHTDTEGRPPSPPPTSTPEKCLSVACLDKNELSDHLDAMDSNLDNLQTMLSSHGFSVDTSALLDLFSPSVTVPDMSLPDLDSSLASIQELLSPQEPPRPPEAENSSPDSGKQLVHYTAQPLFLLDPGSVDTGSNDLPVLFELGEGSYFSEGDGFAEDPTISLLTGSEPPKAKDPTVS
In short: as §1

SPIC = biological target: T8, SPIC (Homo sapiens, UniProt Q8N5J4 1-248); details: protein: recombinant; tags: N-terminal GST; dsDNA, one strand shown
T8 sequence: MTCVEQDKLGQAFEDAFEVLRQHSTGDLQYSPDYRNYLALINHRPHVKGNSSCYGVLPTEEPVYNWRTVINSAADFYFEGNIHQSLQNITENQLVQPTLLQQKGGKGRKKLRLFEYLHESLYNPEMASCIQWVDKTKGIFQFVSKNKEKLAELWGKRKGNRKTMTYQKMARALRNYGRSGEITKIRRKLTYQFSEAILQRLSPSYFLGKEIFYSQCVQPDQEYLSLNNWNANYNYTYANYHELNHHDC
In short: as §1

ELF4 = ELF4 (Homo sapiens, UniProt Q99607 1-663); details: protein: recombinant; tags: N-terminal GST; dsDNA, one strand shown
ELF4, sequence (Q99607 whole entry): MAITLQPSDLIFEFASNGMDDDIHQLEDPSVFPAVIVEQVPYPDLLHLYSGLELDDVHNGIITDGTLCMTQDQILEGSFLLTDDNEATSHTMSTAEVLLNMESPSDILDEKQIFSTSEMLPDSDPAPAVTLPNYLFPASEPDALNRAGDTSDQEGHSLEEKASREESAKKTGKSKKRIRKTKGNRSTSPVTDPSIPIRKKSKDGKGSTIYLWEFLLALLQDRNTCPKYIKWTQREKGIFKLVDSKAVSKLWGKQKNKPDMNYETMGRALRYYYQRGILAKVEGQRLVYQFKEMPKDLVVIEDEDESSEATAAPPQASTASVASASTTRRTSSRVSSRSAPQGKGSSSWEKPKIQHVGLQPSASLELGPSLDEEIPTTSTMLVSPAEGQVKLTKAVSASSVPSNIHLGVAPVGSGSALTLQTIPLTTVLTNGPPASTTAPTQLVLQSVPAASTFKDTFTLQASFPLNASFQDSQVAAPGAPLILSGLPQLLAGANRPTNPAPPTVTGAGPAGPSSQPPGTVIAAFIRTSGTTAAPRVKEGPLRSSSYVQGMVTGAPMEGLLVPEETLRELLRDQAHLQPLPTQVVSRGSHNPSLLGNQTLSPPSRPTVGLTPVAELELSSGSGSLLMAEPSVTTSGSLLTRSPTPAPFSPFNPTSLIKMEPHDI
In short: as §1

ELK4 = biological target: T9, ELK4 (Homo sapiens, UniProt P28324-2 1-405); details: protein: recombinant; tags: N-terminal GST; dsDNA, one strand shown
T9 sequence: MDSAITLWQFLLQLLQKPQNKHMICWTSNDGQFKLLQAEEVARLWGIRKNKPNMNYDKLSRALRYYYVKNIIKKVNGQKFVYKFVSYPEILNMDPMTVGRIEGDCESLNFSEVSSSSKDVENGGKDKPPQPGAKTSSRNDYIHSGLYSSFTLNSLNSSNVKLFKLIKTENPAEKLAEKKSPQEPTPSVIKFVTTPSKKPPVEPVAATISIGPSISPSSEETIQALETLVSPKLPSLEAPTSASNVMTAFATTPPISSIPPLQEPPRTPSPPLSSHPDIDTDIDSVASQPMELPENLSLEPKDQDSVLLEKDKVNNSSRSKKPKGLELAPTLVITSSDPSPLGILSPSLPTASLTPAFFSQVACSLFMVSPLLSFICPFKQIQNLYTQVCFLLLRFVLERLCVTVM
In short: as §1

ETV2 = biological target: T10, ETV2 (Homo sapiens, UniProt O00321 1-342); details: protein: recombinant; tags: N-terminal GST; dsDNA, one strand shown
T10 sequence: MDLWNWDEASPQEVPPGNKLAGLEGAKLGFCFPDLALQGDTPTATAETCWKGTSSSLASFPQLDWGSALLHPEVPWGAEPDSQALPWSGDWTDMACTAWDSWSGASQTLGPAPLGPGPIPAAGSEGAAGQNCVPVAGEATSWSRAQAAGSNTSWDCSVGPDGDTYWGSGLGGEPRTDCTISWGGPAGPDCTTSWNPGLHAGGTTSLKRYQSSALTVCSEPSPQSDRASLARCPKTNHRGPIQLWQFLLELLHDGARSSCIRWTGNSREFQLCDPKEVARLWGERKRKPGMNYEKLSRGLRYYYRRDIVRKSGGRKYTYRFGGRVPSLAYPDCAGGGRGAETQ
In short: as §1

ELF3 = biological target: T11, ELF3 (Homo sapiens, UniProt P78545 1-371); details: protein: recombinant; tags: N-terminal GST; dsDNA, one strand shown
T11 sequence: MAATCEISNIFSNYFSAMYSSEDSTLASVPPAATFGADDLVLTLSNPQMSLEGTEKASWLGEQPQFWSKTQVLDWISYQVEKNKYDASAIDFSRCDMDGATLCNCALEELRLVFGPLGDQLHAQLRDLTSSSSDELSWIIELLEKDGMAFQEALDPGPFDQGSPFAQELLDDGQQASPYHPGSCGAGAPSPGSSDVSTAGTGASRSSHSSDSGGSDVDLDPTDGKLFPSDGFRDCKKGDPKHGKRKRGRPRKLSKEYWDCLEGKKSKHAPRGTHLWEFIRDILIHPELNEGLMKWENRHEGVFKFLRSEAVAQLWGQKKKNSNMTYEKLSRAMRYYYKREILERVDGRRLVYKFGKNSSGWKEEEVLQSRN
In short: as §1

CRX = CRX (Homo sapiens, UniProt O43186 1-299); details: protein: recombinant; tags: N-terminal GST; dsDNA, one strand shown
CRX, sequence (O43186 whole entry): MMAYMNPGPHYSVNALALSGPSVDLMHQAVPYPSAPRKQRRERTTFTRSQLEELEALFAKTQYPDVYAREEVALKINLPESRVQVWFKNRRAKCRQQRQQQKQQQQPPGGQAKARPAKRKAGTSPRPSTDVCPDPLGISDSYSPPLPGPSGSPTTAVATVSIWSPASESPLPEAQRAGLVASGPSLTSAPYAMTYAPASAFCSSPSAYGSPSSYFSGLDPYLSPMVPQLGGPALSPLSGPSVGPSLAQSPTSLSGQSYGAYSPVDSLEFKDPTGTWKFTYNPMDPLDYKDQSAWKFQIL
In short: as §1

ETV1 = ETV1 (Homo sapiens, UniProt P50549 1-477); details: protein: recombinant; tags: N-terminal GST; dsDNA, one strand shown
ETV1, sequence (P50549 whole entry): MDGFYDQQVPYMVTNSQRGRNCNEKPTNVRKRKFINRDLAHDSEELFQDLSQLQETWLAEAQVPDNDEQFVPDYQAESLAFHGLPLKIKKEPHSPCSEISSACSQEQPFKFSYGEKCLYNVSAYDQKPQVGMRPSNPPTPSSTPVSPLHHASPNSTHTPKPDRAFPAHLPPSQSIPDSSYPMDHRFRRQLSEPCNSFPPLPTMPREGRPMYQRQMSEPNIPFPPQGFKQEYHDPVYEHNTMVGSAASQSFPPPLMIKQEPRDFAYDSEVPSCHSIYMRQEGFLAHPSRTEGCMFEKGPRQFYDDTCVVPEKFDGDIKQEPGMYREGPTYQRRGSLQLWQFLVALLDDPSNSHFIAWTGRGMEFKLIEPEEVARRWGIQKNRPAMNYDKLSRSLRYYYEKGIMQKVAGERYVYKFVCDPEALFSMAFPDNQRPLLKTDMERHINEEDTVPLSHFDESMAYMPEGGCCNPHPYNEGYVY
In short: as §1

Sequence: CTCTTG
- binding signal (FLI1): 1.4 fold enrichment (6-mer frequency, TF over GST control)
- binding signal (ELK1): 1.33 fold enrichment (6-mer frequency, TF over GST control)
- binding signal (GABPA): 1.41 fold enrichment (6-mer frequency, TF over GST control)
- binding signal (ERG): 1.29 fold enrichment (6-mer frequency, TF over GST control)
- binding signal (ELF1): 1.36 fold enrichment (6-mer frequency, TF over GST control)
- binding signal (EHF): 1.3 fold enrichment (6-mer frequency, TF over GST control)
- binding signal (SPI1): 1.3 fold enrichment (6-mer frequency, TF over GST control)
- binding signal (SPIB): 1.43 fold enrichment (6-mer frequency, TF over GST control)
- binding signal (ELK3): 1.53 fold enrichment (6-mer frequency, TF over GST control)
- binding signal (FEV): 1.34 fold enrichment (6-mer frequency, TF over GST control)
- binding signal (ETV5): 1.41 fold enrichment (6-mer frequency, TF over GST control)
- binding signal (HSF1): 1.24 fold enrichment (6-mer frequency, TF over GST control)
- binding signal (SPIC): 1.35 fold enrichment (6-mer frequency, TF over GST control)
- binding signal (ELF4): 1.42 fold enrichment (6-mer frequency, TF over GST control)
- binding signal (ELK4): 1.52 fold enrichment (6-mer frequency, TF over GST control)
- binding signal (ETV2): 1.36 fold enrichment (6-mer frequency, TF over GST control)
- binding signal (ELF3): 1.22 fold enrichment (6-mer frequency, TF over GST control)
- binding signal (CRX): 1.21 fold enrichment (6-mer frequency, TF over GST control)
- binding signal (ETV1): 1.41 fold enrichment (6-mer frequency, TF over GST control)
